Some test systems named below: K-562 leukemia; MALME-3M melanoma; MDA-MB-231 breast; RXF 393 renal; SF-268 CNS; SF-295 CNS; SF-539 CNS; UACC-257 melanoma; M14 melanoma; HCT-15 colon; HT29 colon; SNB-75 CNS; SNB-19 CNS; U251 CNS; PC-3 prostate; SK-MEL-5 melanoma; UACC-62 melanoma; LOX IMVI melanoma; SK-MEL-28 melanoma; SK-MEL-2 melanoma.
What all share (assay): NCI-60 one-dose screen, 48 h (100 = growth as untreated, 0 = no growth, -100 = all killed)
Conditions in all cases: 10 µM

Structures are written as SMILES. Compounds without any hit were thinned out: in the full panel of roughly 83,000, 20% have a hit.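 Cells were grown in 96-well plates and exposed to the test compound at a single concentration for 48 hours; results are reported as percent growth, with values below 10 considered active.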 Unmarked numbers belong to inactive results. Calls of active or inactive are those of the source.

For `c1ccc(CO[C@H]2CO[C@H]3[C@@H]2OC[C@H]3OCc2ccccc2)cc1`, the growth was 106% in the assay with K-562 leukemia; 144% in the assay with MALME-3M melanoma; 112% in the assay with MDA-MB-231 breast; 119% in the assay on RXF 393 renal; 102% with SF-268 CNS; 95.3% in the assay with SF-295 CNS. The growth with SF-539 CNS was 110%; in the assay on UACC-257 melanoma, 108%; in the assay with M14 melanoma, 104%; in the assay with HCT-15 colon, 99.1%; in the assay with HT29 colon it was 107%; in the assay with SNB-75 CNS it was 111%. Besides, the growth in the assay on SNB-19 CNS was 101%; with U251 CNS it was 104%; with PC-3 prostate it was 90.6%; in the assay with SK-MEL-5 melanoma it was 101%; in the assay on UACC-62 melanoma, 95.9%; with LOX IMVI melanoma, 98.4%. Moreover, the results for the growth with SK-MEL-28 melanoma and in the assay on SK-MEL-2 melanoma were 105% and 104%, respectively.

With `COc1cc(-c2nn3c(/C=C4/C(=O)Nc5ccccc54)c(-c4ccc(C)cc4)nc3s2)cc(OC)c1OC`, the growth was 55.7% in the assay on K-562 leukemia; -23.8% (active) with MALME-3M melanoma; 50.6% in the assay on MDA-MB-231 breast; 63.7% with RXF 393 renal; 15.9% with SF-268 CNS; 74.1% in the assay on SF-295 CNS. Moreover, the growth was 81.8% in the assay with SF-539 CNS; 34.4% with UACC-257 melanoma; 42.9% in the assay with M14 melanoma; 58.9% with HCT-15 colon; 25.7% with HT29 colon; 18.3% in the assay on SNB-75 CNS. Besides, the growth was 87.8% in the assay with SNB-19 CNS; 65.2% in the assay on U251 CNS; 85.5% in the assay on PC-3 prostate; 12.2% in the assay on SK-MEL-5 melanoma; 58.5% in the assay on UACC-62 melanoma; 44.1% with LOX IMVI melanoma. In addition, the growth is 29.1% with SK-MEL-28 melanoma and 65.9% in the assay on SK-MEL-2 melanoma.

As for `CCOC(=O)C(=Cc1ccc(Br)cc1)C(=O)OCC`, the growth in the assay with K-562 leukemia is 0.625% (active); in the assay with MALME-3M melanoma, -49.5% (active); in the assay with MDA-MB-231 breast it was 4.72% (active); in the assay on RXF 393 renal, -75% (active); in the assay with SF-268 CNS, -6.93% (active); in the assay with SF-295 CNS, 38.3%. The growth with SF-539 CNS was 8.53% (active); in the assay with UACC-257 melanoma, -37.8% (active); in the assay on M14 melanoma, -22% (active); in the assay with HCT-15 colon, -42.1% (active); in the assay on HT29 colon, -64% (active); in the assay with SNB-75 CNS, 12.7%. Also, the growth with SNB-19 CNS was 63.1%; with U251 CNS, -46% (active); in the assay with PC-3 prostate it was -30.4% (active); in the assay with SK-MEL-5 melanoma, -47.9% (active); in the assay on UACC-62 melanoma, -72.6% (active); with LOX IMVI melanoma it was -85.7% (active). Further, the growth in the assay with SK-MEL-28 melanoma is -74.5% (active); with SK-MEL-2 melanoma it was -61.5% (active).

In the case of `CN(Cc1ccccc1)Cc1ccc([N+](=O)[O-])cc1I`, the growth with K-562 leukemia is 91.7%; in the assay on MALME-3M melanoma, 84%; in the assay with MDA-MB-231 breast, 101%; with RXF 393 renal it was 88.2%; in the assay on SF-268 CNS, 98%; in the assay with SF-295 CNS it was 104%. Further, the growth is 100% with SF-539 CNS; 103% with UACC-257 melanoma; 102% with M14 melanoma; 92.2% with HCT-15 colon; 93.8% in the assay on HT29 colon; 94.7% in the assay on SNB-75 CNS. For the same compound, the growth is 91.6% in the assay with SNB-19 CNS; 89.4% in the assay with U251 CNS; 90.5% in the assay with PC-3 prostate; 93.5% in the assay on SK-MEL-5 melanoma; 94.2% with UACC-62 melanoma; 102% in the assay with LOX IMVI melanoma. Further, the growth in the assay on SK-MEL-28 melanoma was 97.1%; in the assay on SK-MEL-2 melanoma, 95.3%.

In the case of `O=C(Nc1nc2ccccc2s1)Nc1ccc([N+](=O)[O-])cc1Cl`, the growth in the assay on K-562 leukemia is 58.8%; with MALME-3M melanoma, 96.4%; with MDA-MB-231 breast, 40.1%; with RXF 393 renal, -17.7% (active); in the assay on SF-268 CNS, 3.97% (active); with SF-295 CNS, 67.8%. For the same compound, the growth in the assay with SF-539 CNS is -48.5% (active); in the assay on UACC-257 melanoma it was -10.6% (active); with M14 melanoma, 79.7%; in the assay with HCT-15 colon, 87.2%; in the assay on HT29 colon, 55.8%; in the assay on SNB-75 CNS, 16.8%. Further, the growth in the assay on SNB-19 CNS was 111%; with U251 CNS, 32.6%; in the assay with PC-3 prostate it was 52%; with SK-MEL-5 melanoma it was 98.5%; in the assay on UACC-62 melanoma, 67.1%; with LOX IMVI melanoma it was 12.7%. Moreover, the growth with SK-MEL-28 melanoma was 68.5%; in the assay on SK-MEL-2 melanoma, 111%.

As to `Cc1cn(C2CCCCO2)c(=O)nc1NO` (stereo not given), the growth with K-562 leukemia was 101%; with MALME-3M melanoma, 137%; with MDA-MB-231 breast, 106%; in the assay on RXF 393 renal, 119%; in the assay with SF-268 CNS it was 103%; in the assay with SF-295 CNS, 106%. The growth is 96.1% with SF-539 CNS; 106% in the assay with UACC-257 melanoma; 113% in the assay on M14 melanoma; 100% with HCT-15 colon; 110% in the assay on HT29 colon; 99.3% in the assay with SNB-75 CNS. For the same compound, the growth in the assay with SNB-19 CNS was 105%; with U251 CNS, 112%; with PC-3 prostate it was 104%; in the assay with SK-MEL-5 melanoma, 108%; with UACC-62 melanoma, 104%; in the assay with LOX IMVI melanoma, 110%. Also, the growth with SK-MEL-28 melanoma is 116%; in the assay with SK-MEL-2 melanoma it was 120%.

`CCC(=O)N1C/C(=C/c2ccc(Br)cc2)C(=O)/C(=C/c2ccc(Br)cc2)C1`: the growth with K-562 leukemia was 0.563% (active); with MALME-3M melanoma, -67.9% (active); in the assay with MDA-MB-231 breast, -46.7% (active); with RXF 393 renal it was -92.7% (active); in the assay with SF-268 CNS, -38.5% (active); with SF-295 CNS it was -34.7% (active). In addition, the growth was -81.2% (active) in the assay on SF-539 CNS; -46.1% (active) with UACC-257 melanoma; -76.6% (active) in the assay on M14 melanoma; -32.3% (active) with HCT-15 colon; -58.9% (active) in the assay with HT29 colon; 1.74% (active) in the assay on SNB-75 CNS. Besides, the growth is -32.7% (active) in the assay with SNB-19 CNS; -81.4% (active) in the assay with U251 CNS; -42.8% (active) in the assay on PC-3 prostate; -53.8% (active) in the assay on SK-MEL-5 melanoma; -80.3% (active) with UACC-62 melanoma; -87.7% (active) in the assay on LOX IMVI melanoma. In addition, the growth is -72.4% (active) in the assay with SK-MEL-28 melanoma and -33.8% (active) with SK-MEL-2 melanoma.

For the compound `COc1ccc(/C=C2/CN(C(=O)c3ccccc3F)C/C(=C\c3ccc(OC)cc3)C2=O)cc1`, the growth is 2.77% (active) in the assay on K-562 leukemia; 62.1% in the assay with MALME-3M melanoma; 70.5% in the assay on MDA-MB-231 breast; 12.5% in the assay on RXF 393 renal; 51.5% in the assay on SF-268 CNS; 50.1% with SF-295 CNS. Also, the growth with SF-539 CNS is 93.1%; in the assay on UACC-257 melanoma, 71.2%; in the assay on M14 melanoma, 1.05% (active); with HCT-15 colon, 18.2%; with HT29 colon, -82.5% (active); in the assay with SNB-75 CNS, 68.9%. The growth in the assay with SNB-19 CNS is 77%; in the assay with U251 CNS, 9.44% (active); in the assay with PC-3 prostate, 52%; in the assay with SK-MEL-5 melanoma it was 48.6%; in the assay on UACC-62 melanoma, 56.5%; in the assay on LOX IMVI melanoma, -54.5% (active). Besides, the growth in the assay on SK-MEL-28 melanoma is 69.4%; in the assay on SK-MEL-2 melanoma, 94.1%.
